Records with an inconclusive call do not appear. Where a call stands in place of a potency, no number is given. A number with no mark means an inactive call. Activity calls are given as the source filed them. Calls come from the whole dose curve; as a rule, active = well fitted cell-killing curve with a large enough effect in the repeat runs; inconclusive = weak or mixed curves; inactive = flat fitted curve, though single readings scatter.

A short description of the assay: qHTS RealTime-Glo MT Cell Viability Assay in HepG2 cells - 16 hour (AID 1224885). Note: nearly all actives have a fitted effect of over 50% in size. The conditions noted are these: RealTime-Glo luminescence; series mostly up to 76.8 µM. The text has this: U.S. Tox21 Program National Center for Advancing Translational Sciences [NCATS] NIH Chemical Genomics Center [NCGC] U.S. Environmental Protection Agency [EPA] National Institutes of Environmental Health Sciences [NIEHS] National Toxicology Program [NTP] U.S. Food and Drug Administration [FDA] Tox21 Assay Overview: Measure of cell viability is critical in the cell-base assay. Analysis of cell viability is necessary for the characterization of cell responses to cytotoxic drugs and environmental stress. A RealTime-Glo MT Cell Viability Assay to monitor cell viability in real time of continues cell culture during 40 hours of compound treatment was used to screen Tox21 10K library compounds in HepG2 cells. The RealTime-Glo MT Cell Viability Assay is a nonlytic, homogeneous, bioluminescent method to measure cell viability in real time using a simple, plate-based method. The assay involves adding NanoLuc luciferase and a cell-permeant prosubstrate to cells in culture. Viable cells reduce the proprietary prosubstrate to generate a substrate for NanoLuc luciferase. This substrate diffuses from cells into the surrounding culture medium, where it is rapidly used by the NanoLuc Enzyme to produce a luminescent signal. The signal correlates with the number of viable cells, making the assay well suited for cytotoxicity studies.
Tox21 Assay Protocol Summary: The mixture of HepG2 cell suspension and reagents were dispensed at 600cells/6 ul/well in 1536-well tissue culture treated black solid bottom plates using a Multidrop dispenser. After the assay plates were incubated at a 37 C/5% CO2 incubator for 5 hours, 23 nL of compounds dissolved in DMSO, positive and negative controls was transferred to the assay plate by a pintool work station. The plates were incubated at 37 C for 40 hours. The luminescence intensity were measured at 0h, 8h, 16h, 24h, 32h and 40h time points using ViewLux plate reader during compound treatment.
With `NC(=O)COCCN1CCN(C(c2ccccc2)c2ccc(Cl)cc2)CC1` (stereo not given), the Potency entry is “inactive”.

Take `CCOC(=O)c1cccc(N)c1`: the Potency result was “inactive”. Same read-out and setting: the same measure for `N#Cc1ccc(C2CCCc3cncn32)cc1` (stereo not given): “inactive”; for `CCN(CC)CCNC(=O)c1cc(S(C)(=O)=O)ccc1OC`: “inactive”; for `COC(=O)CC(C)=O`: “inactive”. Turning to `Cc1cccn2c(=O)c(-c3nnn[nH]3)cnc12`, the activity change, negative = cytotoxic is -6.35% [at 15.8 µM]. As to `CCO[Si](CCC1CCC2OC2C1)(OCC)OCC` (stereo not given), the Potency result was “inactive”. Same read-out and setting: the same measure for `O=[N+]([O-])c1ccc(F)cc1F`: “inactive”.

As for `COC(=O)c1ccc(C)cc1C1=NC(C)(C(C)C)C(=O)N1` (stereo not given), the Potency result is “inactive”. On to `CCOC(=O)CCC(C)=O`, for which the Potency result was “inactive”.

For `CCCCCCCCS(=O)(=O)Cl`, the Potency entry is “inactive”.

Consider `CCCCCCCCCCCCCC=O`, for which the activity change, negative = cytotoxic is 0.224% [at 6.97 µM]. On to `CC[N+](C)(C)c1cccc(O)c1`, for which the Potency entry was “inactive”. Regarding `Nc1cc(=O)[nH]c(N)n1`, the Potency entry was “inactive”. Same read-out and setting: the same measure for `CN1CCCC1`: “inactive”; for `NS(=O)(=O)c1cc(C(=O)O)cc(N2CCCC2)c1Oc1ccccc1`: “inactive”. Take `NC(=O)c1cn(Cc2c(F)cccc2F)nn1`: the Potency result was “inactive”. Take `COC(=O)CCSCCC(=O)OC`: the Potency entry was “inactive”. On the same count and under the same terms, the same measure for `CCc1ccc(O)c(OC)c1`: “inactive”. On to `COCCc1ccc(OCC(O)CNC(C)C)cc1` (stereo not given), for which the Potency result was “inactive”. The same measure, in the same setting: the same measure for `CN1CC(=O)NC1=N`: “inactive”. On the same count and under the same terms, the same measure for `CCCCCSCCCCC`: “inactive”; for `O=C(c1ccccc1)C1CCCCC1`: “inactive”. The same measure, in the same setting: the same measure for `CC(C)OC(=O)c1ccccc1`: “inactive”. As to `O=C(CCCN1CCN(c2ccccn2)CC1)c1ccc(F)cc1`, the Potency entry was “inactive”. Still for that read-out and setting: the same measure for `C[N+](C)(C)CC(O)CC(=O)[O-]` (stereo not given): “inactive”. Same read-out and setting: the same measure for `CCc1cccc2c(CCO)c[nH]c12`: “inactive”; for `CC(C)(CC(=O)O)C(=O)O`: “inactive”.

For `CC(C[N+](C)(C)C)OC(N)=O` (stereo not given), the Potency entry is “inactive”. The same measure, in the same setting: the same measure for `CC(C)=CCCC(C)CC(=O)O` (stereo not given): “inactive”. On the same count and under the same terms, the same measure for `CC(=O)N(CC(O)CO)c1c(I)c(C(=O)NCCO)c(I)c(C(=O)NCC(O)CO)c1I` (stereo not given): “inactive”; for `O=Cc1cccc([N+](=O)[O-])c1`: “inactive”; for `CCN(Cc1ccncc1)C(=O)C(CO)c1ccccc1` (stereo not given): “inactive”. Still for that read-out and setting: the same measure for `CCOC(=O)C(=O)OCC`: “inactive”; for `O=C1CCCCCCCCCCCN1`: “inactive”; for `CCOC(=O)c1ccc(C)cc1`: “inactive”. Take `N=C(N)c1ccccc1`: the Potency result is “inactive”. Same read-out and setting: the same measure for `C[N+](C)(C)CCCCCC[N+](C)(C)C`: “inactive”; for `O=C(O)COc1nn(Cc2ccccc2)c2ccccc12`: “inactive”. On the same count and under the same terms, the same measure for `Cc1[nH]c(=O)c(C#N)cc1-c1ccc2nccn2c1`: “inactive”.

The values are drawn from PubChem BioAssay (Tox21).
